From PubChem BioAssay (Tox21)
Where “and” joins values, the source holds several entries; their conditions need not be identical. Identical values can stand only once. Records with an inconclusive call do not appear. Calls of active or inactive are those of the source. Unless noted, calls follow the shape of the dose curve; as a rule, active = well fitted curve in the direction sought with a large enough effect in the repeat runs; inconclusive = weak or mixed curves; inactive = no such curve, though single readings can be large; an effect the other way counts as inactive or inconclusive.

Legend:
[1] = qHTS assay to identify small molecule agonists of the estrogen receptor alpha (ER-alpha) signaling pathway in the presence of an antagonist - cell viability counter screen (AID 1259386);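 also: cells exposed to compounds for 22 h at 37 °C before the viability read; nearly all actives have a fitted effect of over 30% in size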; also: potency is read from the fitted curve at half-maximal effect; as to activity change, negative = cytotoxicity: series mostly up to about 92 µM
Summary of the method: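 VM7Luc4E2, stripped-serum pre-culture 5 d; 24hr plating; +ICI-182,780 10.0nM final; cpds 15 conc, 22hr, 37C/5% CO2; CellTiter-Fluor added at 21hr, fluorescence 1hr later.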

[2] = biological target: Progesterone receptor (Homo sapiens) (UniProt P06401); assay: qHTS assay to identify small molecule agonists of the progesterone receptor (PR) signaling pathway (AID 1346784; calls by dose curve; also: nearly all actives have a fitted effect of over 30% in size)
Summary of the method: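 The screen uses PR-UAS-bla HEK 293T cells in charcoal-stripped serum (2%). Compounds are applied for 16 hr at 37C after a 6 hr pre-incubation, and reporter activity is detected with a FRET beta-lactamase substrate after 2 hr at room temperature.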

[3] = biological target: Progesterone receptor (Homo sapiens) (UniProt P06401); assay: qHTS assay to identify small molecule antagonists of the progesterone receptor (PR) signaling pathway (AID 1346795; active = well fitted inhibition curve with a large enough effect in the signal ratio in the repeat runs, not every such curve was filed as active; the % refers to the signal ratio; also: potency is read from the fitted curve at half-maximal effect)
Summary of the method: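 After 6 hr plating at 37C in 2% stripped-serum medium, PR-UAS-bla HEK293T cells got compounds, then 1 nM R5020. Sixteen hours later, LiveBLAzer substrate was applied for 2 hr at room temperature and fluorescence was recorded.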

[4] = qHTS assay to identify small molecule antagonists of the progesterone receptor (PR) signaling pathway - cell viability counter screen (AID 1346798); also: nearly all actives have a fitted effect of over 50% in size; also: potency is read from the fitted curve at half-maximal effect; as to activity change, negative = cytotoxicity: series mostly up to about 92 µM
Summary of the method: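 Viability was determined by ATP-based luminescence (CellTiter-Glo) in PR-UAS-bla HEK293T cells cultured in 2% charcoal-stripped serum and incubated 16 hr with compounds under R5020 stimulation.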

[5] = qHTS assay to identify small molecule agonists of the progesterone receptor (PR) signaling pathway - cell viability counter screen (AID 1346799; calls by dose curve; also: nearly all actives have a fitted effect of over 45% in size; also: potency is read from the fitted curve at half-maximal effect)
Summary of the method: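 Viability was scored by ATP luminescence (CellTiter-Glo, 30 min, room temperature) in the same wells used for the reporter readout, after 16 hr compound exposure of PR-UAS-bla HEK293T cells.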

[6] = qHTS assay to identify small molecule antagonists of the TGF-beta/Smad signaling pathway - cell viability counter screen (AID 1346824); also: nearly all actives have a fitted effect of over 50% in size; also: potency is read from the fitted curve at half-maximal effect
Summary of the method: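 SBE-bla HEK 293T cells, incubated overnight, then compound plus 0.25 ng/mL TGF-beta1 (stock added) for 5 hr at 37 C. Viability was read in the same wells by CellTiter-Glo luminescence after 30 min at room temperature.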

[7] = qHTS assay to identify small molecule agonists of the TGF-beta/Smad signaling pathway - cell viability counter screen (AID 1346829); also: nearly all actives have a fitted effect of over 45% in size; also: potency is read from the fitted curve at half-maximal effect; as to activity change, negative = cytotoxicity: top concentration of the series differs between compounds
Summary of the method: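 Luminescence from CellTiter-Glo, read after a 30 min room-temperature incubation, gives cell viability of SBE-bla HEK 293T cells treated 5 hr with compounds at 37 C.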

[8] = qHTS assay to identify small molecule agonists of the TGF-beta/Smad signaling pathway (AID 1346859; active = well fitted activation curve with a large enough effect in the signal ratio in the repeat runs, not every such curve was filed as active; the % refers to the signal ratio; also: series mostly up to about 77 µM)
Summary of the method: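 Dual-wavelength fluorescence (460/530 nm emission) quantified beta-lactamase expression under the Smad binding element in HEK 293T cells following 5 hr compound treatment at 37 C.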

[9] = biological target: Thyrotropin-releasing hormone receptor (Homo sapiens) (UniProt P34981); assay: qHTS assay to identify small molecule antagonists of the thyrotropin-releasing hormone receptor (TRHR) signaling pathway (AID 1346877; active = well fitted inhibition curve with a large enough effect in the repeat runs, not every such curve was filed as active; also: series mostly up to about 51 µM)
Summary of the method: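 Intracellular calcium fluorescence, read kinetically every second over 3 min, reports TRH-evoked signalling in HEK293 cells carrying TRHR. Test compounds were added 5 min ahead of a 1 nM TRH challenge.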

[10] = biological target: Thyrotropin-releasing hormone receptor (Homo sapiens) (UniProt P34981); assay: qHTS assay to identify small molecule agonists of the thyrotropin-releasing hormone receptor (TRHR) signaling pathway (AID 1346891; calls by dose curve;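 also: HEK293 cells expressing TRHR with calcium dye readout; series mostly up to about 58 µM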)
Summary of the method: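 Kinetic fluorescence (3 min, 1 s intervals) reported intracellular calcium after compound transfer onto TRHR-Hek293 cells pre-loaded with dye for 2 h at 37 °C.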
% is scaled to controls: 0 for no effect and ±100 for the full control effect.

Thyrotropin-releasing hormone receptor (Homo sapiens), sequence (P34981 whole entry, looked up): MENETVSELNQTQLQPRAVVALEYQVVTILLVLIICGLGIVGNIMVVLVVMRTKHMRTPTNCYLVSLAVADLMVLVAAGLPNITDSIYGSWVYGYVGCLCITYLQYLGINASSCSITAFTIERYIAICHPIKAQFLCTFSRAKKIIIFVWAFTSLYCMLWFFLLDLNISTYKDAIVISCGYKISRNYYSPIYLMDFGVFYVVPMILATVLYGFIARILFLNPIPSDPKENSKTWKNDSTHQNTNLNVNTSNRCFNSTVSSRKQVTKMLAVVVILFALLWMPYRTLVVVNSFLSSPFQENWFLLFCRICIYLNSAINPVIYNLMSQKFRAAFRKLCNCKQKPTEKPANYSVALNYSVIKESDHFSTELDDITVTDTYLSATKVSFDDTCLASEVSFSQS
Progesterone receptor (Homo sapiens), sequence (P06401 whole entry, looked up): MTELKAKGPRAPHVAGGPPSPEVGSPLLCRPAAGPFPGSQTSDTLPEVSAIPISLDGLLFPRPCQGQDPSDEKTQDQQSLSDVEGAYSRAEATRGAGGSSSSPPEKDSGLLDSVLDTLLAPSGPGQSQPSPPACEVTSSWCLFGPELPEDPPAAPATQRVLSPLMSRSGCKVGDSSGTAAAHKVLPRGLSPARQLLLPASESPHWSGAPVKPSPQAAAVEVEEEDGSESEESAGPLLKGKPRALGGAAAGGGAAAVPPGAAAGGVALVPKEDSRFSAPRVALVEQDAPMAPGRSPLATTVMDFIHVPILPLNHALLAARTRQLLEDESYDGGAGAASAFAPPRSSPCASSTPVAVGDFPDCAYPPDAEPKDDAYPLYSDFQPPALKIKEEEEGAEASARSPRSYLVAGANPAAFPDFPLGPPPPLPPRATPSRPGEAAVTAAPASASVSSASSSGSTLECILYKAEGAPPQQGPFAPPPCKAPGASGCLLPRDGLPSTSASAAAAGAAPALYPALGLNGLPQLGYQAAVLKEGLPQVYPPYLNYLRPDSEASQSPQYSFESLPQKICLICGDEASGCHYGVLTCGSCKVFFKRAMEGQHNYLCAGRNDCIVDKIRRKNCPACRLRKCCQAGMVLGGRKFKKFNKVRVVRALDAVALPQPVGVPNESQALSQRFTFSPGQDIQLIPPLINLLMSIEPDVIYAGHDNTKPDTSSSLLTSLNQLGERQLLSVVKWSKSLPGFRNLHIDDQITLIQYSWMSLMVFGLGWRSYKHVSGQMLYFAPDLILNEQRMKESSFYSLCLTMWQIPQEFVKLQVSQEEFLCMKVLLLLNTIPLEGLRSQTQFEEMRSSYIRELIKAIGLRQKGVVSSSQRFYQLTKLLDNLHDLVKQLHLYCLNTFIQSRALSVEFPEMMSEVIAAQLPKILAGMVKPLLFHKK

O=C(/C=C/c1ccccc1)OC/C=C/c1ccccc1
inactive: Potency [1] | Potency [2] | Potency [3] | Potency [4] | Potency [5] | Potency [6] | Potency [7] | Potency [8] | Potency [9] | outcome [10]

COC(C)=O
inactive: Potency [1] | Potency [2] | Potency [3] | Potency [4] | Potency [5] | Potency [6] | Potency [8]

CC(CCc1ccccc1)NCC(O)c1ccc(O)c(C(N)=O)c1 (stereo unspecified)
inactive: Potency [2] | Potency [3] | Potency [4] | Potency [6] | Potency [7] | Potency [8] | Potency [9] | outcome [10]
active: Potency [1] 27.3 µM

COc1cc(/C=C/c2ccccc2)oc(=O)c1
inactive: Potency [1] | Potency [2] | Potency [3] | Potency [4] | Potency [5] | Potency [6] | Potency [8] | Potency [9] | outcome [10]

CN1CCCCC1CCN1c2ccccc2Sc2ccc(S(C)=O)cc21 (stereo unspecified)
inactive: Potency [1] | Potency [2] | Potency [3] | Potency [6] | Potency [7] | Potency [8] | Potency [9] | outcome [10]

CC(N=C(NC#N)Nc1ccncc1)C(C)(C)C (stereo unspecified)
inactive: Potency [1] | Potency [2] | Potency [3] | Potency [6] | Potency [7] | Potency [8] | Potency [9] | outcome [10]

Cc1cc(-c2ccc(N=Nc3cc(S(=O)(=O)O)c4ccccc4c3N)c(C)c2)ccc1N=Nc1cc(S(=O)(=O)O)c2ccccc2c1N
active: Potency [1] 30.8 µM
inactive: Potency [2] | Potency [3] | Potency [4] | Potency [6] | Potency [7] | Potency [9] | outcome [10]

CC(C)=CCNc1ncnc2c1ncn2[C@@H]1O[C@H](CO)[C@@H](O)[C@H]1O
inactive: Potency [1] | Potency [2] | Potency [3] | Potency [4] | Potency [8] | Potency [9] | outcome [10]

CC1(C)CCC[C@]2(C)[C@H]3CCO[C@]3(C)CC[C@@H]12
inactive: Potency [1] | Potency [2] | Potency [3] | Potency [4] | Potency [6] | Potency [7] | Potency [8] | Potency [9] | outcome [10]

CCC(COC(=O)CCS)(COC(=O)CCS)COC(=O)CCS
inactive: Potency [1] | Potency [2] | Potency [3] | Potency [4] | Potency [6] | Potency [7] | Potency [8] | Potency [9] | outcome [10]

CCCNCCC
inactive: Potency [1] | Potency [2] | Potency [4] | Potency [5] | Potency [6] | Potency [7] | Potency [8] | Potency [9] | outcome [10]

CN(C)CCN1CCN(c2cccc(Cl)c2)C1=O
inactive: Potency [1] | Potency [2] | Potency [3] | Potency [4] | Potency [6] | Potency [7] | Potency [8] | Potency [9] | outcome [10]

c1cnccn1
inactive: Potency [1] | Potency [2] | Potency [3] | Potency [4] | Potency [6] | Potency [8] | Potency [9] | outcome [10]

CC(C)(C)C1CCC(=O)CC1
inactive: Potency [1] | Potency [2] | Potency [3] | Potency [5] | Potency [6] | Potency [7] | Potency [8] | Potency [9] | outcome [10]

CCCCCCCCCCCCCC[N+](C)(C)Cc1ccccc1
inactive: Potency [1] | Potency [2] | Potency [8]
active: Potency [4] 55.3 µM and 5.96 µM | Potency [5] 27.7 µM and 6.68 µM and 12.6 mM | Potency [6] 49.7 µM | Potency [7] 49.7 µM and 19 µM

CCO[C@@H]1O[C@H](C(COCc2ccccc2)OCc2ccccc2)[C@H](OCc2ccccc2)[C@H]1O (stereo partly specified)
active: Potency [3] 26.6 µM
inactive: Potency [1] | Potency [2] | Potency [5] | Potency [6] | Potency [8] | Potency [9] | outcome [10]

Nc1ccc(C(=O)O)c(O)c1
inactive: Potency [1] | Potency [2] | Potency [3] | Potency [6] | Potency [8] | Potency [9] | outcome [10]

CC(C)(C)CC(C)(C)c1ccc(Nc2ccc(C(C)(C)CC(C)(C)C)cc2)cc1
inactive: activity change, negative = cytotoxicity [1] 1.15% [at 8.39 µM] | activation [2] -0.254% [at 8.39 µM] | activity change, negative = cytotoxicity [4] -7.66% [at 8.39 µM] | activity change, negative = cytotoxicity [5] 8.24% [at 8.39 µM] | viability change, negative = cytotoxic [6] 15.5% [at 6.97 µM] | activity change, negative = cytotoxicity [7] 1.44% [at 6.97 µM] | activation [8] 1.28% [at 6.97 µM] | activity, negative = inhibition [9] -2.04% [at 4.65 µM] | activation [10] -0.0029% [at 5.23 µM]

CN1CCC[C@@H]1CCO[C@](C)(c1ccccc1)c1ccc(Cl)cc1
inactive: Potency [1] | Potency [2] | Potency [6] | Potency [7] | Potency [8] | Potency [9] | outcome [10]
active: Potency [4] 21.1 µM | Potency [5] 8.41 µM

CCCCNS(=O)(=O)c1ccc(C)cc1
inactive: Potency [1] | Potency [2] | Potency [4] | Potency [5] | Potency [6] | Potency [7] | Potency [8] | Potency [9] | outcome [10]

COc1ccc2cc1Oc1ccc(cc1)C[C@H]1c3c(cc4c(c3Oc3cc5c(cc3OC)CCN(C)[C@@H]5C2)OCO4)CCN1C
inactive: Potency [2] | Potency [3] | Potency [5] | Potency [6] | Potency [7] | Potency [9] | outcome [10]
active: Potency [1] 13.3 µM

Fc1ccc(C(c2ccc(F)cc2)N2CCNCC2)cc1
inactive: Potency [1] | Potency [2] | Potency [3] | Potency [6] | Potency [7] | Potency [8] | Potency [9] | outcome [10]

C1CCC(SSC2CCCCC2)CC1
inactive: Potency [1] | Potency [2] | Potency [3] | Potency [4] | Potency [6] | Potency [8]

COC(=O)C1=C(C)NC(C)=C(C(=O)OCCN2CCN(C(c3ccccc3)c3ccccc3)CC2)C1c1cccc([N+](=O)[O-])c1 (stereo unspecified)
inactive: Potency [1] | Potency [2] | Potency [3] | Potency [4] | Potency [6] | Potency [7] | Potency [8] | Potency [9] | outcome [10]

CCCCCCCCCCCC(=O)OCC(C)OC(=O)CCCCC(=O)O (stereo unspecified)
inactive: Potency [1] | Potency [2] | Potency [3] | Potency [5] | Potency [6] | Potency [7] | Potency [8] | Potency [9] | outcome [10]

Cc1cc(C)c(/C=C2\C(=O)Nc3ccccc32)[nH]1
inactive: Potency [2] | Potency [4] | Potency [5] | Potency [6] | Potency [7] | Potency [8] | Potency [9]
active: Potency [1] 7.5 µM
